Results published in PubChem BioAssay (EPA / NIEHS).
Active and inactive are the calls of the source. How the source made its calls: active means hit-call score of the fitted dose curve at least 0.9, where 1 is the maximum; inactive means score below 0.9.

Test: Tanguay_ZF_120hpf_MUSC: Oregon State University Tanguay Lab 120 Hour Post-fertilization zebrafish Assay for Muscle Malformation (AID 2284401)
Procedure, shortened: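 Scored as a binary brightfield endpoint at 120 hpf, fitted versus DMSO. Single dechorionated wild-type (Tropical 5D) zebrafish embryos per well, statically exposed at 28C from 6 hpf onward with final DMSO 0.64%.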

Compound | outcome
O=C(O)C(F)(F)C(F)(F)C(F)(F)C(F)(F)C(F)(F)C(F)(F)C(F)(F)C(F)(F)C(F)(F)C(F)F | inactive
OCCCC(F)(F)C(F)(F)C(F)(F)C(F)(F)C(F)(F)C(F)(F)C(F)(F)F | inactive
O=C(O)C(F)(F)C(F)(F)C(F)(F)C(F)(F)C(=O)O | inactive
